From PubChem BioAssay AID1726 (National Center for Advancing Translational Sciences (NCATS), 2009)
Results filed as inconclusive are left out. Activity calls are given as the source filed them. Calls follow the shape of the dose curve; as a rule, active = well fitted curve in the direction sought with a large enough effect; inconclusive = small, poorly fitted or top-dose-only effect, or effect the other way, or another doubt; inactive = no such curve, though single readings can be large or run the other way.

Target: Epidermal growth factor receptor (Homo sapiens) (UniProt P00533)
Sequence (P00533 whole entry T790M/L858R, looked up): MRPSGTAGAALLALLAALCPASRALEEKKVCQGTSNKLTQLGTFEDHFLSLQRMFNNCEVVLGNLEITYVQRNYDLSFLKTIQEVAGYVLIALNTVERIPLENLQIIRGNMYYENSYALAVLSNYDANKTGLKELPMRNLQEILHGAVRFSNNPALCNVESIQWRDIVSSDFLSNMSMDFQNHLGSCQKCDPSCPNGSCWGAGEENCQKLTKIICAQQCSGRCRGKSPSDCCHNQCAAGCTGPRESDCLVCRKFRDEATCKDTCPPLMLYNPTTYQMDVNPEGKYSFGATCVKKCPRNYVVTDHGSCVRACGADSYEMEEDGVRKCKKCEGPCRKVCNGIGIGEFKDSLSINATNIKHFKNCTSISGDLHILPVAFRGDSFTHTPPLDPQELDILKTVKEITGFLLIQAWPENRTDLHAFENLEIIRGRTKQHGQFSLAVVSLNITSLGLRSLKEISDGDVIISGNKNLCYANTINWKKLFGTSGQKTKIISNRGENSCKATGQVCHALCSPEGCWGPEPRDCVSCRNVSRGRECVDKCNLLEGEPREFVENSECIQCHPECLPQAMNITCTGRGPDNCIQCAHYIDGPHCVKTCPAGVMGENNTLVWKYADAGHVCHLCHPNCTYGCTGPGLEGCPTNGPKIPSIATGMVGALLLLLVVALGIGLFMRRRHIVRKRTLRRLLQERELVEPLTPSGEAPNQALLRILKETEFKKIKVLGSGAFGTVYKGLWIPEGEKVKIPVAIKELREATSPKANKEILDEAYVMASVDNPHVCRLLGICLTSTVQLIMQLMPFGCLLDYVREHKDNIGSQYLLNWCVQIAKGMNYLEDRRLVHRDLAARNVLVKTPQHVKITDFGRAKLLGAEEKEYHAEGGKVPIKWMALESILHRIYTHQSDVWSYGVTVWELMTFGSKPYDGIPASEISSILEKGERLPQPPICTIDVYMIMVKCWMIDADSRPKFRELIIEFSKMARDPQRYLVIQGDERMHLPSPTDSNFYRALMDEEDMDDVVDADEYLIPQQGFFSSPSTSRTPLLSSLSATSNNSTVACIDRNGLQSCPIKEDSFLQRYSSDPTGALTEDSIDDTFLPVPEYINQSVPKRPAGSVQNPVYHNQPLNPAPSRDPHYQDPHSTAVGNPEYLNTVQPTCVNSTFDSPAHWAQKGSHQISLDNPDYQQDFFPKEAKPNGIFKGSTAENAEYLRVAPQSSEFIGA
Assay: Assay for Inhibitors of the ERK Signaling Pathway using a Homogeneous Screening Assay: EGFR T790M/L858R Kinase Inhibition
Details: series mostly up to 65.8 µM; activity change, negative = inhibition: at the top concentration
Excerpt: qHTS Assay for Inhibitors of the ERK Signaling Pathway using a Homogeneous Screening Assay
NIH Chemical Genomics Center [NCGC]
NIH Molecular Libraries Screening Centers Network [MLSCN]
Assay Submitter (PI): Dr. Wei Zheng, NCGC/NIH
The Ras/extracellular-signal-regulated kinase (ERK) mitogen activated protein (MAP) kinase signaling pathway (ERK1/2 cascade) plays is a key role in transmitting signals from the cell surface to the nucleus (Nishida and Gotoh 1993; Chang and Karin, 2001). The cascade is initiated by the small G-protein Ras, which recruits Raf […], where activation occurs. Alternatively, this pathway can be activated by elevating intracellular cAMP.
Activation of the ERK pathway is essential in increased cell division and cell survival. Sustained and constitutive activation of the ERK pathway, however, has been linked to uncontrolled cell proliferation, increased cell survival, and tumor progression. Thus, the ERK has been as an attractive target for cancer chemotherapy in the past few years (Sebolt-Leopold and Herrera, 2004). Given its physiological and pathological importance, assessment of ERK phosphorylation has been broadly performed in both basic research and drug discovery. Most assays for the measurement of ERK phosphorylation use the antibody-based detection methods, such as western blot and ELISA. These assays require multiple reagent additions with cell wash steps and are not suitable for high-throughput screening.
The current cell-based ERK phosphorylation assay was performed using AlphaScreen platform. AlphaScreen is a two bead-based proximity-dependent chemical energy transfer luminescent assay platform. The assay reagents (ERK SureFire(TM) kit) were supplied from TGR BioSciences (Australia). In the presence of specific antibodies, phosphorylated ERK will bring "donor" and "acceptor" beads to a proximity range (<200 nm), and subsequently lead a chemical luminescent reaction upon exciting donor beads with 680 nm laser. To validate pathway hits from the cell-based assay, enzyme assays consisting of EGFR tyrosine kinase, Raf and MEK were used as a means of deciphering the enzymes of target for the prioritized group of compounds derived from the HEK-293 cell based assay. The compounds were tested against significant members of the ERK signaling pathway EGFR and EGFR mutants (EGFR L858R, EGFR T790M, and EGFR L858R T790M). In order to establish the specificity of the prioritized compounds for EGFR and EGFR mutants, the compounds were also assayed against other important ERK signaling pathway enzymes, c-RAF and MEK-1.
NCGC Assay Protocol Summary:
The HTRF kinase assay (components supplied as kit by Cisbio) was chosen for the EGFR and EGFR mutant enzyme assays that applied the time resolved fluorescence resonance energy transfer (TR-FRET) principle. A peptide substrate is labeled with a biotin that can bind to XL665 labeled streptavidin and the anti-phosphoresidue antibody is labeled with Eu+. Upon phosphorylation of the substrate, the antibody binds to phosphorylated substrate that enables TR-FRET detection in homogenous assay format.
An HTRF Kinease TK assay kit (Cisbio, Bedford, MA) was used to develop the EGFR and EGFR mutant assays (Harbert et al., 2008. Harbert C, Marshall J, Soh S, Steger K. Development of a HTRF Kinase Assay for Determination of Syk Activity. Current Chemical Genomics. 1: 20-26. 2008). EGFR and EGFR mutants were obtained from Invitrogen. The assay buffer was composed of 50 mM HEPES (pH 7.0), 5 mM MgCl2, 5mM DTT, 0.1 % NaN3, 0.1 % BSA and 0.1 mM orthovanadate.
The HTRF assays were preformed according to the HTRF Kinease TK kit. Optimization for each enzyme was preformed in 384 well format (data not included). All reagents were dispensed into 1536 well plates.
(1) Enzyme, […] EGFR at 3 nM final
(2) Compound, 22 nl, Library Compounds in 0.128 to 10 mM titration series or control
(3) Reagent, 1.5 ul 10 uM ATP and 0.25 uM substrate final
(4) Incubation for 30 min, Ambient conditions
[…]

Activity change, negative = inhibition, inactive:
CCn1c(=O)c2[nH]c(-c3ccccc3)nc2n(CC)c1=O -10.9% [at 21.9 µM], CNc1cccc2c1C(=O)c1ccccc1C2=O 21.5%, O=C1c2ccccc2C(=O)c2c(NCCCN(CCO)CCO)cccc21 27.1%, O=C(Nc1nc(-c2ccccc2)cs1)c1ccc(N2CCOCC2)c([N+](=O)[O-])c1 -1.3%, Cc1ccc(NNc2c(C)nc3ccccc3nc2=O)cc1 9.82% [at 21.9 µM], Cn1c(=O)[nH]c2nnc(-c3ccc(Cl)c(Cl)c3)nc2c1=O 3.61%, CCN(CC)CCC(=O)Nc1cccc2c1C(=O)c1ccccc1C2=O -8.96% [at 21.9 µM], CS(=O)(=O)CCNCc1nc(-c2ccc3ncnc(Nc4ccc(OCc5cccc(F)c5)c(Cl)c4)c3c2)cs1 -1.71%, COc1ccc(C(=O)c2ccc(Cl)c([N+](=O)[O-])c2)cc1 1.54%, Cn1nc(-c2ccc(Cl)cc2)nc2c(=O)n(C)c(=O)nc1-2 13.9% [at 21.9 µM], Cn1nc(-c2ccccn2)nc2c(=O)n(C)c(=O)nc1-2 9.12% [at 21.9 µM], Fc1ccc(Nc2ncnc3sc4c(c23)CCC4)cc1F -14.1%

Potency, active:
Cc1nc2ccccc2nc(=O)c1NNc1ccccc1 3.16 µM, Cc1ccc2nc(=O)c(NNc3ccccc3)cnc2c1 3.55 µM

Potency, inactive:
N#C/C(=C(/N)Sc1ccc(N)cc1)c1ccccc1C(F)(F)F
